Experimental data reported in PubChem BioAssay AID504660 (National Center for Advancing Translational Sciences (NCATS), 2011).
Where “and” joins values, the source holds several entries; their conditions need not be identical. Identical values can stand only once. The campaign covered roughly 360,000 compounds. About 3,700 (1%) were called active. No stated cut-off is given here; in the data, active means activation above about 30%; inactive means the rest. For the sample, actives were picked, then their nearest neighbours and some compounds at random. Some compounds were tested as several samples or in several runs, with calls that do not always agree.

Biological target: D(1A) dopamine receptor (Homo sapiens) (UniProt P21728)
Sequence (P21728 whole entry, looked up): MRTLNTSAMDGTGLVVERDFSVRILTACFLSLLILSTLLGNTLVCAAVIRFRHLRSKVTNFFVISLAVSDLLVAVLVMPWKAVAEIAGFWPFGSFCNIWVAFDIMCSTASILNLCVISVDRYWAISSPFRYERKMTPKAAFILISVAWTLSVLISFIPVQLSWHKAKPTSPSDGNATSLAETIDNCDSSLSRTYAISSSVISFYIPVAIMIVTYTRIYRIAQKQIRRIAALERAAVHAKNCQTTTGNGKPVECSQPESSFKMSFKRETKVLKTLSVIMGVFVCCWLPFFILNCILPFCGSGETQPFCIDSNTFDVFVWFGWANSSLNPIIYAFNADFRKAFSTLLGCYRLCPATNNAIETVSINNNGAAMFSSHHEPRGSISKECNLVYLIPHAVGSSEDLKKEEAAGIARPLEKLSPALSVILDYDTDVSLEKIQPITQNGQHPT
Test: Allosteric Agonists of the Human D1 Dopamine Receptor: qHTS; further: 0% is about no effect
Conditions: HEK293 T-REx D1 cells, calcium flux, agonist mode; at 2 µM; stronger effect = higher value
In short: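 Tetracycline-induced HEK293 TREx D1 cells, force-coupled to calcium signalling, were dye-loaded with a no-wash calcium kit. Compound was pin-added after a 10 s baseline. Fluorescence was read kinetically at 1 cycle/s for 180 s, with calcium rises flagged as agonism.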

Row | SMILES | activation
1 | CC1=CC2=NC(=O)/C(=C/c3coc4ccccc4c3=O)C(=N)N2O1 | 227% (active)
2 | CC1CN(C(=S)Nc2ccc(Br)cc2Cl)CC(C)O1 (stereo not given) | -0.955% (inactive)
3 | Cc1cc(OCCN2CCCC2)ccc1C(C)C | 2.99% (inactive)
4 | Cc1ccc(O)c(NC(=O)c2cc(-c3ccc(F)cc3)no2)c1 | -1.3% (inactive)
5 | COc1ccc(CC(=O)Nc2nnc3n2CCS3)cc1OC | 1.78% (inactive)
6 | CC(Oc1ccc(Br)cc1)C(=O)NC1CCCCCC1 (stereo not given) | 1.77% (inactive)
7 | COc1cccc(CNCCc2c[nH]c3ccccc23)c1OCc1ccccc1F | 18.2% (inactive)
8 | O=C(NCCCN1CCN(c2ccc(F)cc2)CC1)Nc1ccc([N+](=O)[O-])cc1 | 32.8% (active)
9 | c1ccc(-n2nnnc2NC2CCCCCC2)cc1 | 112% (active)
10 | CCCCN(CC)C(=O)c1c[nH]c2ccc(S(=O)(=O)Nc3cccc(OC)c3)cc2c1=O | 1.98% (inactive)
11 | COc1ccccc1S(=O)(=O)c1c(C)cc(C)[nH]c1=O | 3.01% (inactive)
12 | O=C1CCCc2cc(S(=O)(=O)N3CCCC(C(=O)NCc4ccccc4)C3)ccc2N1 (stereo not given) | 1.11% (inactive)
13 | CCN1C(=O)c2ccccc2Sc2ccc(NC(=O)Cc3ccc(OC)cc3)cc21 | 8.31% (inactive)
14 | Cc1ccc(NC(=O)CN2C(=O)C(c3ccc(F)cc3)=NC23CCCCCC3)c(C)c1 | 7.18% (inactive)
15 | CCCn1c(=O)c(-c2ccccc2)c(O)c2ccccc21 | 0.534% (inactive)
16 | Cc1nc(C(=O)Nc2ccc(Cl)cc2)sc1C1(C)CC(c2ccccc2)=NO1 (stereo not given) | 6.69% (inactive)
17 | COc1cccc(C(=O)NC(=O)Nc2nc(C)cc(C(F)(F)F)n2)c1 | 2.89% (inactive)
18 | COc1cccc2cc(-c3nc(Cl)c4c5c(sc4n3)CC(C)CC5)c(=O)oc12 (stereo not given) | -0.914% (inactive)
19 | CC(C)(C)C(=O)/C(C#N)=C/c1ccc(O)cc1 | 6.88% (inactive)
20 | COc1ccc(C(=O)Nc2cccc(C(=O)OCc3cc(=O)n4c5c(sc4n3)CCCC5)c2)cc1 | 0.659% (inactive)
21 | OCCn1c(-c2ccccc2)csc1=Nc1ccccc1 | 0.78% (inactive)
22 | CCOC(=O)/C(C#N)=C/c1ccc(N2CCCCC2)cc1 | 68.9% (active)
23 | O=[S+]([O-])(c1ccc2c(c1)OCCO2)N1CCN([S+](=O)([O-])c2c(Cl)cc(Cl)cc2Br)CC1 | 0.0145% (inactive)
24 | Oc1ccc(Cl)cc1C1C=C(c2ccc3c(c2)OCO3)NC(c2ccc(F)c(Br)c2)N1 (stereo not given) | 16.4% (inactive)
25 | O=C(CSc1nc2ccccc2nc1Cc1ccccc1)N1CCCCC1 | 4.62% (inactive)
26 | O=C(Cc1nc2ccccc2[nH]c1=O)c1ccc(Cl)cc1 | 69.4% (active)
27 | COc1ccc(CN2CCC(n3nccc3NC(=O)CCCc3ccccc3)CC2)cc1C | 37.7% (active)
28 | C/C(=N\NC(=O)CNC(=O)C(c1ccccc1)c1ccccc1)c1ccc(C)cc1 | 0.588% (inactive)

Row | SMILES | activation
29 | O=C(Nc1ccccc1)N1CCN(C2c3ccccc3-c3ccccc32)CC1 | 35.4% (active)
30 | COc1ccc(-n2c(C)nc3c(cnn3-c3ccc(F)cc3)c2=O)cc1 | 9.13% (inactive)
31 | CCc1ccc2nc(N(CCCN(C)C)C(=O)c3ccc4c(c3)OCCO4)sc2c1 | 53.9% (active)
32 | Cc1cc(Br)ccc1NC(=S)NC1CCCC1 | 9.12% (inactive)
33 | CC(Oc1ccc2ccccc2c1)C(=O)NNC(=S)NC(=O)c1ccco1 (stereo not given) | 50.2% (active)
34 | Cc1c(C(=O)NCc2ccccc2Br)oc2ccc3c(c12)C(=O)CC(C)(C)O3 | 5.52% (inactive)
35 | CCCc1nc2c(c(=O)c3ccccc3n2C)c(=O)n1C1CCCCCC1 | 190% (active)
36 | CC1CCCN(Cc2c(O)ccc3c(=O)c(Oc4ccc(C(C)(C)C)cc4)c(C(F)(F)F)oc23)C1 (stereo not given) | -1.8% (inactive)
37 | CCOC(=O)N1CCc2c(sc(NCc3cccc(F)c3)c2C(=O)Nc2ccccc2OCC)C1 | -1.06% (inactive)
38 | Cn1nnc(NC(=S)NC(=O)c2ccccc2)n1 | 4.22% (inactive)
39 | CCCC(=O)Nc1ccc2oc(-c3ccc(O)c(Br)c3)nc2c1 | 3.7% (inactive)
40 | CCc1nc(-c2cc(S(=O)(=O)N3CCN(c4ccc(OC)cc4)CC3)ccc2OC)no1 | 4.75% (inactive)
41 | COc1ccc(C(=O)NC(=S)N2CCNC(=O)C2CC(=O)OC(C)C)cc1 (stereo not given) | 2.67% (inactive)
42 | COC(=O)CN1C(=O)CSc2ccc(S(=O)(=O)Nc3cc(C)ccc3C)cc21 | -2.48% (inactive)
43 | O=C(NCCc1c[nH]c2ccccc12)c1cc2ccccc2oc1=O | 4.67% (inactive)
44 | COc1ccccc1CNS(=O)(=O)c1ccc2c(c1)NC(=O)CS2 | 4.9% (inactive)
45 | CC(NC(=O)Cn1cc(C(F)(F)F)cc(Cl)c1=O)c1ccccc1 (stereo not given) | -0.532% (inactive)
46 | COc1ccc(C(=O)NC(=S)NNC(=O)c2c(-c3ccccc3)noc2C)cc1 | 86.2% (active)
47 | CCOC(=O)c1c(C)[nH]c(CCC(=O)NCCCN2CCN(c3cc(C)ccc3C)CC2)c1C | 22.5% (inactive)
48 | CCn1c(CN2CCC(C)CC2)nc2cc(NC(=O)c3ccccc3[N+](=O)[O-])ccc21 | 0.209% (inactive)
49 | CCOC(=O)/C(C#N)=C\c1c(C)cc(C)c(COC(C)=O)c1C | 0.226% (inactive)
50 | Cc1[nH]c2ccccc2c1C(c1ccccc1)c1cccs1 (stereo not given) | 0.783% (inactive)
51 | Oc1ccc(Cl)cc1C1C=C(c2ccc3c(c2)OCO3)NC(c2c(F)cccc2Cl)N1 (stereo not given) | 21.1% (inactive)
52 | Cc1ccc(S(=O)(=O)NCCNC(C)c2ccc(Br)cc2)cc1 (stereo not given) | 6.77% (inactive)
53 | COc1ccccc1-c1noc(CSc2nnc(-c3ccccc3)n2-c2ccc(C)c(C)c2)n1 | 0.886% (inactive)
54 | Cc1ccccc1CN1C(=O)c2ccccc2Sc2ccc(C(=O)NCCCN3CCOCC3)cc21 | 16.6% (inactive) and 53.8% (active)
55 | COc1ccc(CCNc2nc(-c3ccc(Cl)cc3)cc(C(F)(F)F)n2)cc1OC | 7.69% (inactive)
